MCF10A rerep: inducers of DNA re-replication in MCF 10A breast cells; MCF 10A DNA re-replication, Hoechst nuclear intensity, 48 h; Potency, µM (series often up to 46.1 µM), for the others: at the highest dose activity, positive = re-replication, actives largely listed as activators; hit rate 2.9% among 350,000; note: % of control where 0% means no effect; nearly all actives have a fitted effect of over 50% in size
SW480 rereplic: inducers of DNA re-replication in SW480 colon cancer cells; Potency, µM (doses to about 46.1 µM), for inactives: at the top dose re-replication activation, actives largely listed as activators; AID 624297; hit rate 1.8% among 340,000; SW480 DNA re-replication, Hoechst DNA content imaging, 48 h; note: % of control where 0% means no effect; nearly all actives have a fitted effect of over 55% in size
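Quantitative HTS format with DMSO vehicle controls; 48 hr drug incubation at 37 C, then 40 min Hoechst staining and scanning imager measurement at 405 nm excitation.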
Mito fusion act: inhibitors of mitochondrial division or activators of mitochondrial fusion; S. cerevisiae fusion-defective mutant growth rescue, CellTiterGlo 48 h; Potency, µM (series often up to 46.1 µM), for the others: at the top dose growth rescue (activation), hits mostly activators; hit rate 0.23% among 320,000; note: % of control where 0% means no effect; nearly all actives have a fitted effect of over 45% in size
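Luminescent cell viability in 1536-well qHTS format served as the measure of rescued growth in ts fusion-mutant S. cerevisiae cultured on non-fermentable YPEG for 48 hours at 37C.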
A-T KAP1 phos: potential ataxia-telangiectasia treatment; F2112 A-T fibroblasts, KAP-1 phosphorylation AlphaLISA; neocarzinostatin DNA damage 30 min before lysis; Potency, µM (doses to about 57.5 µM), for the others: at the highest dose activation, hits mostly activators; hit rate 0.19% among 320,000; note: % of control where 0% means no effect; nearly all actives have a fitted effect of over 45% in size
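hTERT-immortalized A-T patient fibroblasts (F2112), 500 cells/well in OPTI-MEM, 1% FBS, got compounds for 60 min, then NCS for 30 min at 37C. Lysates were then assayed for phospho-KAP-1 by AlphaLISA (anti-pKAP1 donor, anti-KAP1 acceptor beads), 6 hr at 25C.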
a7 integrin act: integrin-mediated muscular dystrophy alleviation activation; alpha7betagal myoblasts, beta-gal FDG fluorescence, 48 h; Potency, µM (doses to about 38.3 µM), without a hit: at the top dose activation, hits mostly activators; hit rate 0.064% among 350,000;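 note: 100% = response of the positive control SU9516; nearly all actives have a fitted effect of over 60% in size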
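alpha7betagal+/- myoblasts (passage 13, 250/well) treated 48 h at 37C with compounds at 1:260 dilution of DMSO stock. Lysed, then beta-galactosidase activity read as FDG fluorescence (ex 480/em 540) after 30 min, with pre-read for autofluorescence.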
* marks the source's active call; other numbers are inactive results; ? = inconclusive; . = not tested or not shown; [ ] = dose if it differs, or a comment. Rows were chosen to be rich in hits. Some 4.2% of all compounds tested hit in one or more screens of this group. Calls come from the whole dose curve; as a rule, active = well fitted activation curve with a large enough effect; inconclusive = small, poorly fitted or top-dose-only effect; inactive = no such curve, though single readings can be large or run the other way. Potency is the fitted concentration of half-maximal effect.

SMILES | MCF10A rerep | SW480 rereplic | Mito fusion act | A-T KAP1 phos | a7 integrin act
C=CCn1c(C)cc(C(=O)Cn2ncc(Cl)c(Cl)c2=O)c1C | 5.8µM* | 2.9µM* | -2% | -18% | -47%
CCn1c(SCC(=O)Nc2ccc3c(c2)OCO3)nnc1C(C)C | 1% | -26% | 1% | 7% | 5%
O=C(c1cc(NC(=O)C23CC4CC(CC(C4)C2)C3)cc(NC(=O)C23CC4CC(CC(C4)C2)C3)c1)N1CCCCC1 | 13% | 13µM* | -4% | -2% | ?
O=C(NCCCN1CCOCC1)c1cc2c([nH]c3ccccc32)c(-c2cccc(Br)c2)n1 | 4.6µM* | 16% | -1% | -4% | -64%
COc1ccc(S(=O)(=O)N2CCOCC2)c(Cl)c1Cl | 7.3µM* | 10% | 11% | . | 26%
CCc1ccc(NS(=O)(=O)c2ccc3oc(=O)ccc3c2)cc1 | -1% | -1% | 0% | 23% | -18%
Clc1nn2cnnc2c2ccccc12 | 23% | ? | -6% | -1% | -33%
CCCCc1ncc(/C=C(\Cc2cccs2)C(=O)O)n1Cc1ccc(C(=O)O)cc1 | -1% | -1% | . | . | .
CCn1c(=N)c(C(=O)NC)cc2c(=O)n3cccc(C)c3nc21 | ? | 13µM* | -19% | 1% | -38%
CCCCNC(=O)CCCCC(=O)N/N=C/c1cccc(Cl)c1 | 2% | -3% | 5% | 13% | -26%
CCn1c(C)nnc1SCC(=O)Nc1cccc(Cl)c1 | 2% | 15µM* | 0% | -1% | 8%
C=CCNC(=O)c1sc(-c2ccccc2)nc1C | 0% | ? | -1% | 2% | 0%
OC(COc1ccc(OCc2ccccc2)cc1)CN1CCOCC1 (stereo not given) | 9.2µM* | ? | -8% | . | -5%
CC1CC(C)CN(CCCNC(=O)c2cc3c(=O)[nH]c4ccccc4c3n2C)C1 (stereo not given) | 8% | -4% | -5% | -4% | -19%
Cc1[nH]n(-c2ccccc2)c(=O)c1/C=N/n1c(C)nc2ccccc2c1=O | 9% | ? | 1% | -2% | -3%
O=C(NNC(=O)c1cccc(Br)c1)Nc1ccc(Cl)cc1 | -27% | -50% | 1% | 28µM* | 10%
N#C/C(=C(/O)c1ccc([N+](=O)[O-])s1)c1nc2ccccc2[nH]1 | -5% | ? | -2% | -3% | ?
CCc1ccccc1NNC(=O)c1snnc1C | ? | 12µM* | 1% | -7% | -9%
CO/N=C/C(=N\Nc1ccc(C)cc1)C(=O)c1ccc(OC)cc1 | 2.6µM* | ? | -4% | -3% | -15%
CC(OC(=O)c1cc(S(=O)(=O)N2CCOCC2)ccc1F)C(=O)NCc1ccc2c(c1)OCO2 (stereo not given) | -1% | -3% | -5% | 11% | 13%
COc1ccc(/C=C/C(=O)Nc2ccc(OC)nc2)cc1 | 0% | 0% | 0% | -7% | ?
CN(C(=O)COC(=O)C1CCN(S(=O)(=O)c2c(Cl)cccc2Cl)CC1)C1CCCCC1 | ? | 3.7µM* | 4% | -2% | 21%
O=Cc1nccc2ccccc12 | ? | 15% | . | . | -39%
Cc1[nH]ccc(=O)c1OC1OC(CO)C(O)C(O)C1O (stereo not given) | 11% | -22% | -3% | -2% | 29%
CCOC(=O)c1c(C)[nH]c(C)c1C(=O)COC(=O)[C@@H](NC(=O)c1ccco1)C(C)C | 0% | -5% | . | 3% | -10%
SMILES | MCF10A rerep | SW480 rereplic | Mito fusion act | A-T KAP1 phos | a7 integrin act
CCC(Oc1ccccc1)C(=O)Nc1cc(C)on1 (stereo not given) | 10% | -15% | 1% | -3% | -3%
CCCCCN(C(=O)CCC(=O)OC(C)C(=O)c1ccc(CC)cc1)c1c(N)n(CCCC)c(=O)[nH]c1=O (stereo not given) | 4% | -4% | . | . | 22%
Cc1cc(NC(=O)CSc2nc(-c3cccs3)cc(C(F)(F)F)n2)no1 | -6% | 2% | -4% | 2% | 13%
Cc1cc(=O)oc2cc(OCC3CC(c4ccccc4)=NO3)ccc12 (stereo not given) | 4.1µM* | 5.2µM* | 13% | 2% | 6%
COCCN1C=C(C(=O)OC)C(c2cc(Br)c(OC)c(OC)c2)C(C(=O)OC)=C1 | ? | 16% | 4% | 26% | 3%
CC(C)(C)c1ccc(OCC(=O)NNC(=S)NC(=O)c2ccccc2[N+](=O)[O-])c(Br)c1 | 21µM* | ? | -10% | -8% | -13%

Screening data (PubChem BioAssay)
